# Data published in PubChem BioAssay (EPA / NIEHS).
# Inconclusive results are not listed. Calls of active or inactive are those of the source. The calls were made as follows, unless noted: active = hit-call score of the fitted dose curve at least 0.9, where 1 is the maximum; inconclusive = response in the unintended direction; inactive = score below 0.9.
# Columns and labels:
# [1] = molecular target: Nuclear receptor subfamily 1 group I member 3 (Homo sapiens) (UniProt Q14994); test: ATG_CAR_TRANS: Attagene TRANS-FACTORIAL HepG2 Assay for human Constitutive Androstane Receptor (CAR) (AID 2282969); conditions: HepG2 Attagene TRANS-FACTORIAL CAR reporter;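 also: activators raise reporter mRNA above DMSO so AC50 marks induction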
# Sequence of Nuclear receptor subfamily 1 group I member 3 (Homo sapiens) (Q14994 whole entry, looked up, the tested form may be a part): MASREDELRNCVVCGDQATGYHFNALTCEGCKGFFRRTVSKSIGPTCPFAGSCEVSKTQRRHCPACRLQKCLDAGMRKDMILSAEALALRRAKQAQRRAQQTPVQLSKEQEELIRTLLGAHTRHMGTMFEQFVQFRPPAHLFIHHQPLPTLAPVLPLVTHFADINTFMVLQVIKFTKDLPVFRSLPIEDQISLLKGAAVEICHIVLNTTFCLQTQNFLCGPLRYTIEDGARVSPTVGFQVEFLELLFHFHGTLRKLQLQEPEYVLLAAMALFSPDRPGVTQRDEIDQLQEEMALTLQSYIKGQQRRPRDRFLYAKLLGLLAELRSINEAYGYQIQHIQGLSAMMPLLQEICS
# Method in brief: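 Steps: transient transfection of HepG2 with multiple GAL4-UAS reporter units; 24 h compound incubation; RNA isolation, RT-PCR, 6-FAM primer extension, HpaI digest; capillary electrophoresis. Gain-of-signal relative to DMSO negative control.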
# [2] = molecular target: rat Thyrotropin Releasing Hormone Receptor (TRH), Trhr (gene 25570) (UniProt Q01717); test: NVS_GPCR_rTRH: NovaScreen (NVS) G Protein-Coupled Receptor Assay for rat Thyrotropin Releasing Hormone Receptor (TRH) (AID 2283329);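 also: hit means lower bound tracer signal versus DMSO baseline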
# Sequence of rat Thyrotropin Releasing Hormone Receptor (TRH), Trhr (gene 25570) (Q01717 whole entry, looked up): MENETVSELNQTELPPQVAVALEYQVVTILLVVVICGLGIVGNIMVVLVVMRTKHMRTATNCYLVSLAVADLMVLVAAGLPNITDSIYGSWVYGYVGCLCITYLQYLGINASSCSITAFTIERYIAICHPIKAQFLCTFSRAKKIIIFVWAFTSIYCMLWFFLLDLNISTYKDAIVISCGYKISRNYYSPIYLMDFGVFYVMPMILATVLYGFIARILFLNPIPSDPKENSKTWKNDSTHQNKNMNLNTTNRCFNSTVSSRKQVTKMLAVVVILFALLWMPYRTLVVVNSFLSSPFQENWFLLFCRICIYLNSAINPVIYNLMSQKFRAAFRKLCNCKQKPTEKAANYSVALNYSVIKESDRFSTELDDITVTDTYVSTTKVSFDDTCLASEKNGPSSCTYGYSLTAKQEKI
# Method in brief: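 Test compounds are screened at 25 uM in duplicate against radioligand binding in rat forebrain membranes, with active pairs followed up over a concentration range. Detection uses filter-based radiodetection after a 4 h exposure.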
# [3] = CCTE_Deisenroth_AIME_384WELL_CTox_Active: Cytotoxicity Assessment (CTOX) in CCTE's 384-well Estrogen Receptor Transactivation Assay with AIME metabolic competence (metabolism positive), Deisenroth Lab (AID 2284037);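 also: chemicals first conditioned 2 h by alginate-bound induced rat liver S9 before cells; activity means signal loss indicating cell death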
# Method in brief: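 VM7Luc4E2 breast cells received medium pre-incubated 2 h with chemical over alginate microspheres holding induced male Sprague Dawley rat liver S9; viability read 24 h later by protease-substrate fluorescence. Loss of signal, bidirectional fit, 0.002–200 uM.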
# [4] = CCTE_Deisenroth_AIME_384WELL_CTox_Inactive: Cytotoxicity Assessment (CTOX) in CCTE's 384-well Estrogen Receptor Transactivation Assay without AIME metabolic competence (metabolism negative), Deisenroth Lab (AID 2284039);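 also: cell viability via live-cell protease substrate cleaved to fluorescent probe; cells exposed 24 h to medium preincubated 2 h with alginate-water beads without S9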
# Method in brief: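 Fluorescence from a live-cell protease substrate, read after 24 h in VM7Luc4E2 cells, indicated viability. Test medium came from a 2 h AIME step without hepatic S9 (alginate-water microspheres); concentrations spanned 0.002 - 200 uM, single technical replicate per run.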
# [5] = read-out: Vascular cell adhesion molecule 1 (VCAM1), VCAM1 (gene 7412); test: BSK_MyoF_VCAM1: BioMAP Diversity Plus: MyoF Assay for Vascular cell adhesion molecule 1 (VCAM1) Biomarker Activity (AID 2284231; active = hit-call score of the fitted dose curve at least 0.9, where 1 is the maximum; inactive = score below 0.9); conditions: primary human lung fibroblasts
# Method in brief: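 Primary human lung fibroblasts were dosed with test chemical for 24 h, then cell-surface VCAM-1 was measured by ELISA. Activity was fitted in the positive direction against DMSO as negative control and baseline.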
# [6] = read-out: Plasminogen activator inhibitor-1 (PAI1), SERPINE1 (gene 5054); test: BSK_MyoF_PAI1: BioMAP Diversity Plus: MyoF Assay for Plasminogen activator inhibitor-1 (PAI1) Biomarker Activity (AID 2284256; active = hit-call score of the fitted dose curve at least 0.9, where 1 is the maximum; inactive = score below 0.9;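 as to outcome: PAI-1 protein level measured by ELISA in fibroblast cultures; PAI-1 read 24 h after compound addition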); conditions: primary human lung fibroblasts
# Method in brief: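 ELISA read-out of PAI-1 from primary human lung fibroblast cultures 24 h after dosing; gain-of-signal fit versus DMSO control.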
# [7] = BSK_MyoF_SRB: Viability Assessment in the BioMAP Diversity Plus: MyoF Assay (AID 2284267; active = hit-call score of the fitted dose curve at least 0.9, where 1 is the maximum; inactive = score below 0.9;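 also: total protein by SRB absorbance in parallel cultures as cytotoxicity measure; cells assessed 24 h after compound addition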); conditions: primary human lung fibroblasts
# Method in brief: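 In this viability endpoint, fibroblasts from human lung are treated for 24 h, TCA-fixed, SRB-stained (0.1%) and read at 560 nm. Gain of signal relative to DMSO defines activity.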
# [8] = read-out: Matrix Metallopeptidase 1 (MMP1), MMP1 (gene 4312); test: BSK_MyoF_MMP1: BioMAP Diversity Plus: MyoF Assay for Matrix Metallopeptidase 1 (MMP1) Biomarker Activity (AID 2284268; active = hit-call score of the fitted dose curve at least 0.9, where 1 is the maximum; inactive = score below 0.9); conditions: primary human lung fibroblasts
# Method in brief: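 ELISA readout of MMP1 in primary human lung fibroblast cultures, 24 h post-dosing. Gain of signal versus DMSO vehicle control defines activity. Parallel SRB staining (0.1% after 10% TCA fixation, 560 nm) flags overt cytotoxicity.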
# [9] = read-out: TIMP metallopeptidase inhibitor 1 (TIMP1), TIMP1 (gene 7076); test: BSK_MyoF_TIMP1: BioMAP Diversity Plus: MyoF Assay for TIMP metallopeptidase inhibitor 1 (TIMP1) Biomarker Activity (AID 2284269; active = hit-call score of the fitted dose curve at least 0.9, where 1 is the maximum; inactive = score below 0.9); conditions: primary human lung fibroblasts
# Method in brief: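 TIMP-1 levels were determined by ELISA in human lung fibroblasts treated for 24 h. DMSO served as negative control and baseline for upward curve fitting.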
# [10] = molecular target: Bile acid receptor (Homo sapiens) (UniProt Q96RI1); test: OT_FXR_FXRSRC1_0480: Odyssey Thera (OT) 8-hour HEK293T Protein-Complementation Assay for Farnesoid X receptor/SRC-1 Co-activator (AID 2283383)
# Sequence of Bile acid receptor (Homo sapiens) (Q96RI1 whole entry, looked up): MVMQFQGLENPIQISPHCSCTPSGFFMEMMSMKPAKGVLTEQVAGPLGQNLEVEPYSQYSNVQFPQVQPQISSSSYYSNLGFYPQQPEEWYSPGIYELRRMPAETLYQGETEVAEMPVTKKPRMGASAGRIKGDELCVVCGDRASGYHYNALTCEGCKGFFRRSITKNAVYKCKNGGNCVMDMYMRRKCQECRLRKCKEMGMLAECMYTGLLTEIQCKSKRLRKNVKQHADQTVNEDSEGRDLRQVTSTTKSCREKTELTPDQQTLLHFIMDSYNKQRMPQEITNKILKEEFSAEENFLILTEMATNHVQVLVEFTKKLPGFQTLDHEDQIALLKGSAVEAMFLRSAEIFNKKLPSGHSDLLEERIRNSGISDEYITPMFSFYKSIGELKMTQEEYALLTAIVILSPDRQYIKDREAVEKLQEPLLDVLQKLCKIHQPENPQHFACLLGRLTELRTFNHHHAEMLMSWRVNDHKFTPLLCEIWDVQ
# Method in brief: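 Readings were taken 8 h after dosing HEK293T cells in a split-reporter complementation format pairing FXR with SRC-1. Increased fluorescence relative to DMSO-treated wells defined activity.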
# [11] = molecular target: human Retinoic Acid Receptor beta (RARb), RARB (gene 5915) (UniProt P10826); test: ATG_RARb_TRANS: Attagene TRANS-FACTORIAL HepG2 Assay for human Retinoic Acid Receptor beta (AID 2283004)
# Sequence of human Retinoic Acid Receptor beta (RARb), RARB (gene 5915) (P10826 whole entry, looked up, the tested form may be a part): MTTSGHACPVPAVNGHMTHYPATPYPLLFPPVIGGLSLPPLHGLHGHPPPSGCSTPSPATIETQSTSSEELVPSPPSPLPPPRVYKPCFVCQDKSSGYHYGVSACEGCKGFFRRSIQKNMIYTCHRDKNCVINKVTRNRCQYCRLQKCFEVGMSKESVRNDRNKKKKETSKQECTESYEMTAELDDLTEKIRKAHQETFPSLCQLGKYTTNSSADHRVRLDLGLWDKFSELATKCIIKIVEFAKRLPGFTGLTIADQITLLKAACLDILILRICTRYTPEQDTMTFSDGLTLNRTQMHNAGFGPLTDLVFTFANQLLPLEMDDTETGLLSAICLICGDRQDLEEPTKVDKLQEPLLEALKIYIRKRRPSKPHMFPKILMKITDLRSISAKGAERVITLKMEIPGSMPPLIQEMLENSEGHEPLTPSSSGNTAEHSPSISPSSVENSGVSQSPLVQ
# Method in brief: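 HepG2 cells transiently transfected with multiplexed GAL4-UAS reporter units expressing chimeric NR–Gal4 fusions; 24 h compound exposure. Reporter mRNA quantified by RT-PCR, 6-FAM labelling, HpaI digestion and capillary electrophoresis; gain-of-signal fitted against DMSO baseline.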
# [12] = molecular target: human Peripheral-type Benzodiazepine Receptor (PBR), TSPO (gene 706) (UniProt P30536); test: NVS_MP_hPBR: NovaScreen (NVS) Membrane Protein Assay for human Peripheral-type Benzodiazepine Receptor (PBR) (AID 2283331);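 also: hits reduce radioligand binding relative to DMSO baseline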
# Sequence of human Peripheral-type Benzodiazepine Receptor (PBR), TSPO (gene 706) (P30536 whole entry, looked up): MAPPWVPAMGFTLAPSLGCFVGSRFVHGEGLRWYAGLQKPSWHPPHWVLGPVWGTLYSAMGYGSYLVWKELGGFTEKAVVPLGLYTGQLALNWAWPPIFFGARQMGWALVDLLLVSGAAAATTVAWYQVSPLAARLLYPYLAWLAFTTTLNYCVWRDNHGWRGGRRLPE
# Method in brief: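 Using human colon-derived membranes, this one-endpoint binding test reads radioligand loss by scintillation after 1 h. Screening started at 25 uM in duplicate, with positive and negative controls on every plate, and actives moved to dose series.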
# [13] = test system: Thyroperoxidase (TPO), gene 54314; test: CCTE_Simmons_AUR_rTPO: CCTE's Amplex UltraRed Assay for Thyroperoxidase (TPO) Inhibition, Simmons Lab (AID 2283662);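 also: potency for loss of signal meaning inhibition of peroxidase activity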
# Method in brief: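 Endpoint is decreased Amplex UltraRed fluorescence after a 30-min, 37C reaction of rat thyroid microsomes with 300 uM H2O2. Eight test concentrations (5 nM–87.5 uM final) in 0.5% DMSO, three biological replicates each.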
# [14] = CCTE_Simmons_CellTiterGLO_HEK293T: Viability Assessment in CCTE's Assays for Thyroperoxidase (TPO) Inhibition, Simmons Lab (AID 2283665);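 as to AC50: cells exposed to compound for 24 h before readout; actives reduce ATP signal below DMSO vehicle meaning cytotoxicity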
# Method in brief: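 ATP depletion measured in HEK293T cells after 24 h dosing (8 concentrations, 5 nM–87.5 uM final; DMSO 0.5%) using CellTiter-Glo luminescence; curves fit for loss of signal against DMSO baseline.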
# [15] = molecular target: Luciferin 4-monooxygenase (Photinus pyralis) (UniProt P08659); test: CCTE_Simmons_QuantiLum_inhib_2: CCTE's Firefly Luciferase Inhibition Assay, Simmons Lab (AID 2283767)
# Sequence of Luciferin 4-monooxygenase (Photinus pyralis) (P08659 whole entry, looked up): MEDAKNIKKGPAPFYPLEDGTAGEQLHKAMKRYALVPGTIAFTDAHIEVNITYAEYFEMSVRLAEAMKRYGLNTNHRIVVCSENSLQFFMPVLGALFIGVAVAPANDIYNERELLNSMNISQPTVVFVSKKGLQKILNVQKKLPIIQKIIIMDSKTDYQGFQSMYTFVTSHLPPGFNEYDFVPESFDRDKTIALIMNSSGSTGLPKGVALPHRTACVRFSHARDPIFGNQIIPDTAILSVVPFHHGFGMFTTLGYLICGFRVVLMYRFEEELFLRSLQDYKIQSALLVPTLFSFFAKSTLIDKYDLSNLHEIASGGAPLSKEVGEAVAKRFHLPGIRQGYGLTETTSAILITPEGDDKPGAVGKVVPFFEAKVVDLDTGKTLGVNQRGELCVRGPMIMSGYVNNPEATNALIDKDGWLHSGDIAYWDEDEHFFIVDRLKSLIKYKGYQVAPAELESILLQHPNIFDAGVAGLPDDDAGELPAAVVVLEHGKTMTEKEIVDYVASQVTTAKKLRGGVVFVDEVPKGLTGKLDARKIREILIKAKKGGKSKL
# Method in brief: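 Eight-point titrations of each chemical, 5 nM–87.5 uM final in 0.5% DMSO, were run in three biological replicates against recombinant luciferase for 30 min at 37C. Bioluminescence signal loss, read on reagent injection, gave the inhibition endpoint.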
# [16] = molecular target: Bile acid receptor (Homo sapiens) (UniProt Q96RI1); test: OT_FXR_FXRSRC1_1440: Odyssey Thera (OT) 24-hour HEK293T Protein-Complementation Assay for Farnesoid X receptor/SRC-1 Co-activator (AID 2283384)
# Method in brief: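 Single endpoint, analysed for increased fluorescence against DMSO controls. HEK293T cells carrying FXR and SRC-1 linked to complementary reporter halves were exposed to chemicals for 24 h before reading.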
# [17] = molecular target: Androgen receptor (Homo sapiens) (UniProt P10275); test: ATG_AR_TRANS: Attagene TRANS-FACTORIAL HepG2 Assay for human Androgen Receptor (AR) (AID 2282973); conditions: HepG2 Attagene TRANS-FACTORIAL AR reporter transcription
# Sequence of Androgen receptor (Homo sapiens) (P10275 whole entry, looked up, the tested form may be a part): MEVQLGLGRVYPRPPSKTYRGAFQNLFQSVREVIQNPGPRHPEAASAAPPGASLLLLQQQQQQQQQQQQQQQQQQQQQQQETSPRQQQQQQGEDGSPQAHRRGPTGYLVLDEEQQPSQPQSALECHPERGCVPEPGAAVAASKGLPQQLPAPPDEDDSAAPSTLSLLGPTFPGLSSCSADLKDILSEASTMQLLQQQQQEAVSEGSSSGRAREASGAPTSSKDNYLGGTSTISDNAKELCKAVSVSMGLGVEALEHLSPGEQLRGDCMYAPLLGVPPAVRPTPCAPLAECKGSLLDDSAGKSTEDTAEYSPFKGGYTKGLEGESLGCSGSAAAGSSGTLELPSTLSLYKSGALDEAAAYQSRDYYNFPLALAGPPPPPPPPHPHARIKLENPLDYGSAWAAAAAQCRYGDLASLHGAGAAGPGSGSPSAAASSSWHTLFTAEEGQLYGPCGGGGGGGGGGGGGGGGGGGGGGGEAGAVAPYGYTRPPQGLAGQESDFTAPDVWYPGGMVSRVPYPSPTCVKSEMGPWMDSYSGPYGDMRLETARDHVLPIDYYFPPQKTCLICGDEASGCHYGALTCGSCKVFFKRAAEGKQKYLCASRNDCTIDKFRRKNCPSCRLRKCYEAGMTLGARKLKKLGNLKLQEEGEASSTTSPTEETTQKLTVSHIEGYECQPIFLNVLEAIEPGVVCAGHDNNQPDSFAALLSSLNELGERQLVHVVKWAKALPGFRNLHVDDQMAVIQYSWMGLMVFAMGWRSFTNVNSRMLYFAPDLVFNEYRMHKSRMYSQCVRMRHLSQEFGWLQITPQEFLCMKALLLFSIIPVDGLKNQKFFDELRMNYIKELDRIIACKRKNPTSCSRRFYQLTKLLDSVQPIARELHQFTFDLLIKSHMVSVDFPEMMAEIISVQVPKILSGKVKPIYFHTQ
# Method in brief: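 HepG2 cells transiently transfected with multiplexed GAL4-UAS reporter units and chimeric NR-Gal4 fusion; 24 h compound exposure. Reporter mRNA measured by RT-PCR, 6-FAM labelling, HpaI digestion and capillary electrophoresis; gain-of-signal fitted relative to DMSO baseline.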
# [18] = molecular target: human Ephrin type-A Receptor 1 (EphA1), EPHA1 (gene 2041) (UniProt P21709); test: NVS_ENZ_hEphA1: NovaScreen (NVS) Enzymatic Assay for human Ephrin type-A Receptor 1 (EphA1) (AID 2283158);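 also: activity is signal loss versus DMSO meaning EphA1 kinase inhibition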
# Sequence of human Ephrin type-A Receptor 1 (EphA1), EPHA1 (gene 2041) (P21709 whole entry, looked up): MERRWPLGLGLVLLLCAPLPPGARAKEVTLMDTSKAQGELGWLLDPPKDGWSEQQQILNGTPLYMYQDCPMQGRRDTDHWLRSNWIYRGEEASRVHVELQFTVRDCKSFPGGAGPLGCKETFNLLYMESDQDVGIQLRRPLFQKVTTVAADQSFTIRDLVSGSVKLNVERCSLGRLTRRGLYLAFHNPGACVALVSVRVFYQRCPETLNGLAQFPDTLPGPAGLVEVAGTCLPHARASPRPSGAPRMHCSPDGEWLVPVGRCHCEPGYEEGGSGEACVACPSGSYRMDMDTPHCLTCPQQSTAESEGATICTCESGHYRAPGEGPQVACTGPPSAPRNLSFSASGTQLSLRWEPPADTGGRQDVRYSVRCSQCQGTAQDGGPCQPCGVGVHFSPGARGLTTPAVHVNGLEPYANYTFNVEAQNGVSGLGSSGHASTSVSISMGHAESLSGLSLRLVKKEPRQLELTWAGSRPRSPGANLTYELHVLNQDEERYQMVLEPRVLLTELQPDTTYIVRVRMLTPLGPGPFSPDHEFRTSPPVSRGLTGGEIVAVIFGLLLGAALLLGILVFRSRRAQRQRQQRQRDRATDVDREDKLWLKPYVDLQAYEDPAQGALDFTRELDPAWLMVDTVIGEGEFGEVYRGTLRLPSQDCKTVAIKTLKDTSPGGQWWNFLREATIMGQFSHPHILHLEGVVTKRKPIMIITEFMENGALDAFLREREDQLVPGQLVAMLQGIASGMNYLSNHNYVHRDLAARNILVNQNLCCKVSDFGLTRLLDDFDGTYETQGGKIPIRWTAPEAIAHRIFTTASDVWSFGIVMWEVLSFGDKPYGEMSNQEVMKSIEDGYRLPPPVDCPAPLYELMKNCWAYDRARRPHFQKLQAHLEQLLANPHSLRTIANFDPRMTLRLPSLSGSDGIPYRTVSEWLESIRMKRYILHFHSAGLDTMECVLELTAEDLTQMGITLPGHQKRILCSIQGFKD
# Method in brief: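 Cell-free enzymatic assay with recombinant EphA1 and fluorescent substrate; product separated by electrophoretic mobility shift, fluorescence intensity read 1 hour after dosing. Loss of signal versus DMSO baseline; primary duplicate screen at 25 uM, actives followed to 50 uM top concentration.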
# [19] = molecular target: Retinoic acid receptor alpha (Homo sapiens) (UniProt P10276); test: ATG_RARa_TRANS: Attagene TRANS-FACTORIAL HepG2 Assay for human Retinoic Acid Receptor alpha (RARa) (AID 2283005)
# Sequence of Retinoic acid receptor alpha (Homo sapiens) (P10276 whole entry, looked up, the tested form may be a part): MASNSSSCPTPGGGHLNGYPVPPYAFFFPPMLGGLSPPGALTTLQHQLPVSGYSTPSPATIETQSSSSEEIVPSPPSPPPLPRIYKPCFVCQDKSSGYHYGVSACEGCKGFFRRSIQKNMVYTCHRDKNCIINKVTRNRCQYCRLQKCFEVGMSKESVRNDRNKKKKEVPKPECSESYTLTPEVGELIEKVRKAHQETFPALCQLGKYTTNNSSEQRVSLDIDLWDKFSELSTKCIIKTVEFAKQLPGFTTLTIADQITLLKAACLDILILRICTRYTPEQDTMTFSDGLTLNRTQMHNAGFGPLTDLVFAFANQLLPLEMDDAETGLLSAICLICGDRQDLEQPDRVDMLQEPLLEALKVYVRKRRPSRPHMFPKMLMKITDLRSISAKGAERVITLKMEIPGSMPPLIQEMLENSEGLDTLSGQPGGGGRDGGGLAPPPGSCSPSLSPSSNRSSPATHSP
# Method in brief: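 HepG2 cells transiently transfected with multiple reporter units expressing chimeric RARα-GAL4 fusion, with GAL4-UAS-driven reporters. After 24 h compound exposure, reporter mRNA induction quantified by RT-PCR and capillary electrophoresis with fluorescent labeling; gain-of-signal fitted relative to DMSO control.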
smiles,measurement,setting,value
C=CCN(CC=C)C(=O)C(Cl)Cl,outcome,[1],inactive
same,outcome,[2],inactive
same,outcome,[3],inactive
same,outcome,[4],inactive
same,outcome,[5],inactive
same,outcome,[6],inactive
same,outcome,[7],inactive
same,outcome,[8],inactive
same,outcome,[9],inactive
c1ccc2c(c1)CCCC2,outcome,[10],inactive
CC(C)[C@@H](C(=O)O[C@@H](C#N)c1cccc(Oc2ccccc2)c1)c1ccc(Cl)cc1,outcome,[1],inactive
Oc1ccc(Cl)cc1,outcome,[11],inactive
same,outcome,[2],inactive
same,AC50,[12],12.3 µM (active)
Nc1ccc(Cl)c(Cl)c1,AC50,[13],1.16 µM (active)
same,AC50,[14],2.18 µM (active)
same,outcome,[15],inactive
same,outcome,[3],inactive
same,outcome,[4],inactive
CC(C)CCCCCCCOC(=O)c1ccccc1C(=O)OCCCCCCCC(C)C,outcome,[5],inactive
same,outcome,[6],inactive
same,outcome,[7],inactive
same,outcome,[8],inactive
same,outcome,[9],inactive
CCOC(=O)NC(=S)Nc1ccccc1NC(=S)NC(=O)OCC,outcome,[11],inactive
same,AC50,[13],16 µM (active)
same,outcome,[15],inactive
COc1cc(OC)nc(Oc2cccc(Oc3nc(OC)cc(OC)n3)c2C(=O)O)n1,outcome,[2],inactive
same,outcome,[10],inactive
same,outcome,[16],inactive
same,AC50,[13],34.9 µM (active)
same,outcome,[14],inactive
same,outcome,[15],inactive
CC(C)COP(=O)(OCC(C)C)OCC(C)C,AC50,[12],25 µM (active)
same,outcome,[5],inactive
same,outcome,[6],inactive
same,outcome,[7],inactive
same,outcome,[8],inactive
same,outcome,[9],inactive
Cc1cc(C)c(C2=C(OC(=O)CC(C)(C)C)C3(CCCC3)OC2=O)c(C)c1,outcome,[1],inactive
same,outcome,[10],inactive
same,outcome,[16],inactive
same,outcome,[3],inactive
same,outcome,[4],inactive
CC(C)(C)C(O)C(Oc1ccc(-c2ccccc2)cc1)n1cncn1 (stereo not given),outcome,[17],inactive
same,outcome,[12],inactive
same,AC50,[5],30 µM (active)
same,outcome,[6],inactive
same,AC50,[7],32 µM (active)
same,AC50,[8],30 µM (active)
same,AC50,[9],17.1 µM (active)
CC(C)(C)C(=O)CCl,outcome,[18],inactive
same,AC50,[5],20 µM (active)
same,AC50,[6],32.9 µM (active)
same,outcome,[7],inactive
same,outcome,[8],inactive
same,outcome,[9],inactive
NNc1ccccc1,outcome,[1],inactive
CCC1CCC(=O)O1 (stereo not given),outcome,[11],inactive
same,outcome,[19],inactive
